# Test results taken from the supplement of paper PMC10037445.
# In all, about 2,900 compounds were measured (“NF-kB SEAP reporter activity, fold change vs agonist alone”: median about 0.99, highest 2% from about 2.6 on). For the sample, the highest values were picked, then their nearest neighbours and some compounds at random.
# Experiments:
# [1] = tested on: RAW-Dual; test: NF-kB SEAP reporter activity, fold change vs agonist alone; higher = enhanced NF-kB activity
# How it was run: (§1)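 Cytotoxic wells were those whose IncuCyte confluency was below 70% of agonist controls in both mask sets. The cells were RAW-Dual macrophages at 50,000 cells/well in DMEM on 384-well plates, dosed with 50 nL of library stock by pin tool, stimulated with a PRR agonist 1 h later, and kept at 37 °C, 5% CO2 for 20 hours. IRF and NF-κB reporter activity, as fold change over agonist-alone wells, came from supernatant read by QuantiLuc luminescence and QuantiBlue absorbance, respectively.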
# [2] = tested on: RAW-Dual; test: NF-kB SEAP reporter activity, fold change vs agonist alone; cytotoxicity flag (confluency mask): not cytotoxic; higher = enhanced NF-kB activity
# How it was run: as §1
# [3] = tested on: RAW-Dual; test: NF-kB SEAP reporter activity, fold change vs agonist alone; cytotoxicity flag (confluency mask): cytotoxic (confluency <70% of control); higher = enhanced NF-kB activity
# How it was run: as §1
# [4] = agonist: ODN 1826 (TLR9) 0.5 ug/mL
# [5] = agonist: Pam2CSK4 (TLR2/6) 0.1 ug/mL
# [6] = agonist: Pam3CSK4 (TLR2/1) 0.1 ug/mL
# [7] = library stock concentration (final ~1000-fold dilution): 10 mM, cytotoxicity flag (confluency mask): not cytotoxic, agonist: Imiquimod (TLR7) […]
# [8] = library stock concentration (final ~1000-fold dilution): 10 mM, cytotoxicity flag (confluency mask): not cytotoxic, agonist: MPLA (TLR4) […]
# [9] = library stock concentration (final ~1000-fold dilution): 10 mM, cytotoxicity flag (confluency mask): cytotoxic (confluency <70% of control), agonist: Imiquimod (TLR7) […]
# [10] = library stock concentration (final ~1000-fold dilution): 10 mM, cytotoxicity flag (confluency mask): cytotoxic (confluency <70% of control), agonist: MPLA (TLR4) […]
structure (smiles),measurement,setting,value
CC(=O)c1c(C)c2cnc(Nc3ccc(N4CCNCC4)cn3)nc2n(C2CCCC2)c1=O.O=S(=O)(O)CCO,NF-kB SEAP reporter activity,"[1]; library stock concentration (final ~1000-fold dilution): 10 mM water, cytotoxicity flag (confluency mask): not cytotoxic, agonist: Imiquimod (TLR7) […]",0.674
same,NF-kB SEAP reporter activity,"[1]; library stock concentration (final ~1000-fold dilution): 10 mM water, cytotoxicity flag (confluency mask): not cytotoxic, agonist: MPLA (TLR4) […]",1.09
CC(=O)c1c(C)c2cnc(Nc3ccc(N4CCNCC4)cn3)nc2n(C2CCCC2)c1=O.O=S(=O)(O)CCO (library stock concentration (final ~1000-fold dilution): 10 mM water),NF-kB SEAP reporter activity,[2]; agonist: LPS (TLR4) 0.1 ug/mL,1.71
same,NF-kB SEAP reporter activity,[2]; [4],0.449
same,NF-kB SEAP reporter activity,[2]; [5],0.752
same,NF-kB SEAP reporter activity,[2]; [6],1.29
CCC(Nc1ncnc2[nH]cnc12)c1nc2cccc(F)c2c(=O)n1-c1ccccc1 (stereo unspecified) (library stock concentration (final ~1000-fold dilution): 10 mM),NF-kB SEAP reporter activity,[2]; agonist: LPS (TLR4) 0.1 ug/mL,1.27
same,NF-kB SEAP reporter activity,[2]; [4],1.08
same,NF-kB SEAP reporter activity,[2]; [5],0.969
same,NF-kB SEAP reporter activity,[2]; [6],0.843
CCC(Nc1ncnc2[nH]cnc12)c1nc2cccc(F)c2c(=O)n1-c1ccccc1 (stereo unspecified),NF-kB SEAP reporter activity,[1]; [7],0.75
same,NF-kB SEAP reporter activity,[1]; [8],0.952
CC(NC(=O)c1ncnc(N)c1Cl)c1ncc(C(=O)Nc2cc(C(F)(F)F)c(Cl)cn2)s1 (stereo unspecified),NF-kB SEAP reporter activity,[1]; [7],0.623
same,NF-kB SEAP reporter activity,[1]; [8],0.876
CC(NC(=O)c1ncnc(N)c1Cl)c1ncc(C(=O)Nc2cc(C(F)(F)F)c(Cl)cn2)s1 (stereo unspecified) (library stock concentration (final ~1000-fold dilution): 10 mM),NF-kB SEAP reporter activity,[2]; agonist: LPS (TLR4) 0.1 ug/mL,0.632
same,NF-kB SEAP reporter activity,[2]; [4],0.495
same,NF-kB SEAP reporter activity,[2]; [5],0.383
same,NF-kB SEAP reporter activity,[2]; [6],0.417
O=C1C(Cc2ccc(O)cc2)N2C(=O)CCN(C(=O)NCc3ccccc3)C2CN1Cc1cccc2ccccc12 (stereo unspecified) (library stock concentration (final ~1000-fold dilution): 10 mM),NF-kB SEAP reporter activity,[2]; agonist: LPS (TLR4) 0.1 ug/mL,3.72
same,NF-kB SEAP reporter activity,[2]; [4],1.08
same,NF-kB SEAP reporter activity,[2]; [5],0.484
same,NF-kB SEAP reporter activity,[2]; [6],0.63
O=C1C(Cc2ccc(O)cc2)N2C(=O)CCN(C(=O)NCc3ccccc3)C2CN1Cc1cccc2ccccc12 (stereo unspecified),NF-kB SEAP reporter activity,[1]; [7],1.45
same,NF-kB SEAP reporter activity,[1]; [8],2.26
CNCCN1CCC(OCc2ccccc2)CC1.Cl.Cl (library stock concentration (final ~1000-fold dilution): 10 mM),NF-kB SEAP reporter activity,[2]; agonist: LPS (TLR4) 0.1 ug/mL,1.03
same,NF-kB SEAP reporter activity,[2]; [4],1.45
same,NF-kB SEAP reporter activity,[2]; [5],0.877
same,NF-kB SEAP reporter activity,[2]; [6],1.53
CNCCN1CCC(OCc2ccccc2)CC1.Cl.Cl,NF-kB SEAP reporter activity,[1]; [7],1.55
same,NF-kB SEAP reporter activity,[1]; [8],0.921
CC1OC(OC2C(Oc3cc(O)c(C(=O)CCc4ccc(O)cc4)c(O)c3)OC(CO)C(O)C2O)C(O)C(O)C1O (stereo unspecified) (library stock concentration (final ~1000-fold dilution): 10 mM),NF-kB SEAP reporter activity,[2]; agonist: LPS (TLR4) 0.1 ug/mL,0.867
same,NF-kB SEAP reporter activity,[2]; [4],0.991
same,NF-kB SEAP reporter activity,[2]; [5],0.784
same,NF-kB SEAP reporter activity,[2]; [6],1.06
CC1OC(OC2C(Oc3cc(O)c(C(=O)CCc4ccc(O)cc4)c(O)c3)OC(CO)C(O)C2O)C(O)C(O)C1O (stereo unspecified),NF-kB SEAP reporter activity,[1]; [7],0.957
same,NF-kB SEAP reporter activity,[1]; [8],1.03
O=c1c(-c2ccc(O)cc2)coc2cc(OC3OC(CO)C(O)C(O)C3O)ccc12 (stereo unspecified) (library stock concentration (final ~1000-fold dilution): 10 mM),NF-kB SEAP reporter activity,[2]; agonist: LPS (TLR4) 0.1 ug/mL,1.62
same,NF-kB SEAP reporter activity,[2]; [4],1.17
same,NF-kB SEAP reporter activity,[2]; [5],1.25
same,NF-kB SEAP reporter activity,[2]; [6],1.38
O=c1c(-c2ccc(O)cc2)coc2cc(OC3OC(CO)C(O)C(O)C3O)ccc12 (stereo unspecified),NF-kB SEAP reporter activity,[1]; [7],1.08
same,NF-kB SEAP reporter activity,[1]; [8],1.08
CN(CC(=O)N(Cc1ccc(C2CCCCC2)cc1)c1ccc(C(=O)NO)cc1)S(=O)(=O)c1c(F)c(F)c(F)c(F)c1F (library stock concentration (final ~1000-fold dilution): 10 mM),NF-kB SEAP reporter activity,[2]; agonist: LPS (TLR4) 0.1 ug/mL,0.324
same,NF-kB SEAP reporter activity,[2]; [4],1.53
same,NF-kB SEAP reporter activity,[2]; [5],0.374
same,NF-kB SEAP reporter activity,[2]; [6],0.284
CN(CC(=O)N(Cc1ccc(C2CCCCC2)cc1)c1ccc(C(=O)NO)cc1)S(=O)(=O)c1c(F)c(F)c(F)c(F)c1F,NF-kB SEAP reporter activity,[1]; [7],1.3
same,NF-kB SEAP reporter activity,[1]; [8],1.02
CS(=O)(=O)O.Cc1ccc(NC(=O)c2ccc(CN3CCN(C)CC3)cc2)cc1Nc1nccc(-c2cccnc2)n1,NF-kB SEAP reporter activity,[1]; [9],1.24
same,NF-kB SEAP reporter activity,[1]; [10],1.46
CNCc1ccc(-c2cc(-c3nc(-c4ccc(S(=O)(=O)C(C)C)cc4)cnc3N)on2)cc1,NF-kB SEAP reporter activity,[1]; [7],0.858
same,NF-kB SEAP reporter activity,[1]; [8],0.98
CC(C)(C)c1ccc(S(=O)(=O)NCc2ccc(C(=O)Nc3cccnc3)cc2)cc1,NF-kB SEAP reporter activity,[1]; [7],0.865
same,NF-kB SEAP reporter activity,[1]; [8],0.908
CC(C)(C)c1ccc(S(=O)(=O)NCc2ccc(C(=O)Nc3cccnc3)cc2)cc1 (library stock concentration (final ~1000-fold dilution): 10 mM),NF-kB SEAP reporter activity,[2]; agonist: LPS (TLR4) 0.1 ug/mL,0.67
same,NF-kB SEAP reporter activity,[2]; [4],1.1
same,NF-kB SEAP reporter activity,[2]; [5],0.834
same,NF-kB SEAP reporter activity,[2]; [6],0.706
CS(=O)(=O)c1ccc(-c2cnc(N)c(C(=O)Nc3ccccc3)n2)cc1,NF-kB SEAP reporter activity,[1]; [7],1.45
same,NF-kB SEAP reporter activity,[1]; [8],2.21
CNCc1ccc(-c2cc(-c3nc(-c4ccc(S(=O)(=O)C(C)C)cc4)cnc3N)on2)cc1 (library stock concentration (final ~1000-fold dilution): 10 mM),NF-kB SEAP reporter activity,[2]; agonist: LPS (TLR4) 0.1 ug/mL,1.06
same,NF-kB SEAP reporter activity,[2]; [4],0.943
same,NF-kB SEAP reporter activity,[2]; [5],0.871
same,NF-kB SEAP reporter activity,[2]; [6],1.05
CN1CCN(S(=O)(=O)c2ccc(-c3cnc(N)c(C(=O)Nc4cccnc4)n3)cc2)CC1 (library stock concentration (final ~1000-fold dilution): 10 mM),NF-kB SEAP reporter activity,[2]; agonist: LPS (TLR4) 0.1 ug/mL,4.28
same,NF-kB SEAP reporter activity,[2]; [4],2.61
same,NF-kB SEAP reporter activity,[2]; [5],1.11
same,NF-kB SEAP reporter activity,[2]; [6],2.07
CS(=O)(=O)O.Cc1ccc(NC(=O)c2ccc(CN3CCN(C)CC3)cc2)cc1Nc1nccc(-c2cccnc2)n1 (library stock concentration (final ~1000-fold dilution): 10 mM),NF-kB SEAP reporter activity,[3]; agonist: LPS (TLR4) 0.1 ug/mL,1.29
same,NF-kB SEAP reporter activity,[3]; [4],0.201
same,NF-kB SEAP reporter activity,[3]; [5],1.13
same,NF-kB SEAP reporter activity,[3]; [6],1.25
CS(=O)(=O)c1ccc(C(=O)Nc2ccc(Cl)c(-c3ccccn3)c2)c(Cl)c1,NF-kB SEAP reporter activity,[1]; [7],1.07
same,NF-kB SEAP reporter activity,[1]; [8],0.945
CN1CCN(S(=O)(=O)c2ccc(-c3cnc(N)c(C(=O)Nc4cccnc4)n3)cc2)CC1,NF-kB SEAP reporter activity,[1]; [7],1.5
same,NF-kB SEAP reporter activity,[1]; [8],2.5
CS(=O)(=O)c1ccc(C(=O)Nc2ccc(Cl)c(-c3ccccn3)c2)c(Cl)c1 (library stock concentration (final ~1000-fold dilution): 10 mM),NF-kB SEAP reporter activity,[2]; agonist: LPS (TLR4) 0.1 ug/mL,1.19
same,NF-kB SEAP reporter activity,[2]; [4],1.4
same,NF-kB SEAP reporter activity,[2]; [5],0.898
same,NF-kB SEAP reporter activity,[2]; [6],1.01
CS(=O)(=O)c1ccc(-c2cnc(N)c(C(=O)Nc3ccccc3)n2)cc1 (library stock concentration (final ~1000-fold dilution): 10 mM),NF-kB SEAP reporter activity,[2]; agonist: LPS (TLR4) 0.1 ug/mL,4.61
same,NF-kB SEAP reporter activity,[2]; [4],0.67
same,NF-kB SEAP reporter activity,[2]; [5],1.02
same,NF-kB SEAP reporter activity,[2]; [6],1.48
CC/C=C\C/C=C\C/C=C\C/C=C\C/C=C\C/C=C\CCC(=O)NCCNC(=O)c1ccccc1O,NF-kB SEAP reporter activity,[1]; [9],0.248
same,NF-kB SEAP reporter activity,[1]; [10],1.54
CC/C=C\C/C=C\C/C=C\C/C=C\C/C=C\C/C=C\CCC(=O)NCCNC(=O)c1ccccc1O (library stock concentration (final ~1000-fold dilution): 10 mM),NF-kB SEAP reporter activity,[3]; agonist: LPS (TLR4) 0.1 ug/mL,0.318
same,NF-kB SEAP reporter activity,[3]; [4],0.298
same,NF-kB SEAP reporter activity,[3]; [5],0.133
same,NF-kB SEAP reporter activity,[3]; [6],0.184
C=CC(=O)N1CC(N2CCN(C(=O)CNc3cc(C4(C)CC4)c(Cl)cc3O)CC2)C1,NF-kB SEAP reporter activity,[1]; [7],0.915
same,NF-kB SEAP reporter activity,[1]; [8],0.645
C=CC(=O)N1CC(N2CCN(C(=O)CNc3cc(C4(C)CC4)c(Cl)cc3O)CC2)C1 (library stock concentration (final ~1000-fold dilution): 10 mM),NF-kB SEAP reporter activity,[2]; agonist: LPS (TLR4) 0.1 ug/mL,0.418
same,NF-kB SEAP reporter activity,[2]; [4],0.542
same,NF-kB SEAP reporter activity,[2]; [5],0.537
same,NF-kB SEAP reporter activity,[2]; [6],0.448
